# Many of the other results were omitted from the sample, so hits are more common in it than they were.
# Giardia FBPA inh = Giardia lamblia aldolase inhibition; A8B2U2; purified Giardia FBPA; Potency, µM (top dose mostly 59.6 µM), for inactives: at the top dose activity, negative = inhibition, actives largely listed as inhibitors; 290,000 tested, 0.71% active; further: potency means the concentration at half of the fitted maximal effect; on the % scale 0 is the no-effect control and ±100 the full control effect; nearly all actives have a fitted effect of over 55% in size
#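 Giardia FBPA (40 nM reagent) was preincubated 10 min at RT with compound (up to 57.5 uM final), then substrate plus GAPDH/TPI/NAD/arsenate coupling system with diaphorase/resazurin was added; resorufin fluorescence (525/598 nm) was read after 20 min.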
# Shiga inhibitor = blocks Shiga toxin action in Vero cells; Vero cells, Shiga toxin protein synthesis inhibition reporter; inhibition, % at 38.7 µM; 290,000 tested, 9.2% active; in the data active means inhibition mostly above about 28%, no sharp cut-off; inactive means mostly below about 43%; further: 0% is about no effect
# LmPK inh = blocks Leishmania mexicana pyruvate kinase activity. AID 1721. purified LmPK, Kinase-Glo ATP luminescence, 1 h. 290,000 tested, 0.37% active. Potency, µM (highest dose often 57.5 µM), for the others: at the top dose activity change, negative = inhibition, hits mostly inhibitors. Q27686; further: potency means the concentration at half of the fitted maximal effect; on the % scale 0 is the no-effect control and ±100 the full control effect
# Target sequence (Q27686 whole entry, looked up): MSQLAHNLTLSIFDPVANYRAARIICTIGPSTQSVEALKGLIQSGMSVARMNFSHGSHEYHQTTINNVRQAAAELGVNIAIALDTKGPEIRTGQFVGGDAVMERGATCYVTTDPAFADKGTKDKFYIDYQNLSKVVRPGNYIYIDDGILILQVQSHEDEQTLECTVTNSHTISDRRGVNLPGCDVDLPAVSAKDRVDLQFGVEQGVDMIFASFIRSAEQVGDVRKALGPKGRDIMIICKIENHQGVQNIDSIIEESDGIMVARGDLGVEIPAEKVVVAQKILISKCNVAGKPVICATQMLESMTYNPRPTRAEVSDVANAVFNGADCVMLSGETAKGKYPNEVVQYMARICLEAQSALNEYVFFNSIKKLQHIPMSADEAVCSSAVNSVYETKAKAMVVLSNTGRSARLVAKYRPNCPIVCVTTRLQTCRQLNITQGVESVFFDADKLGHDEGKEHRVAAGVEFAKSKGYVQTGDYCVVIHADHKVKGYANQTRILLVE
#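 Kinase-Glo luminescence read after 1 h RT reaction of 0.1 nM LmPK with 0.5 mM PEP and 0.1 mM ADP. Activity scaled between uninhibited and enzyme-free controls.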
# Tb PYK inh = inhibitors of Trypanosoma brucei pyruvate kinase | Q57TT1 | TbPYK enzyme, Kinase-Glo Plus ATP luminescence, 45 min | Potency, µM (highest dose often 76.8 µM), for the others: top-dose activity, negative = inhibition, most hits filed as inhibitors | 410,000 tested, 0.12% active | AID 624173; further: potency means the concentration at half of the fitted maximal effect; on the % scale 0 is the no-effect control and ±100 the full control effect; nearly all actives have a fitted effect of over 50% in size
#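 Assay buffer: 50 mM TEA pH 7.2, 100 mM KCl, 10 mM MgCl2, 0.05% BSA, 0.01% Tween-20. Pyruvate kinase from T. brucei plus substrate met compound, then ADP (130 uM final). Luminescence was read post 45 min RT.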
# CHX counter = counter-screen for Shiga toxin inhibitors: cycloheximide protein synthesis inhibition. cell reporter, cycloheximide protein synthesis inhibition counterscreen. max response, %. 300,000 tested, 12% active. AID 2314; in the data active means max response mostly above about 13%, no sharp cut-off; inactive means mostly below about 14%; further: read at 38.3 µM for the half of the compounds with a filed dose; 0% is about no effect
# RE007 growth inh = less growth of the S. pombe RE007 Vpr strain; S. pombe RE007 Vpr strain, BacTiter-Glo ATP luminescence, 24 h; Potency, µM (top dose mostly 92.2 µM), without a hit: at the highest dose activity change, negative = less growth, hits mostly inhibitors; 360,000 tested, 0.21% active; AID 651644; active means well fitted falling curve with a large enough effect; inconclusive means small, poorly fitted or top-dose-only effect; inactive means no such curve, though single readings can be large or run the other way; further: potency means the concentration at half of the fitted maximal effect; on the % scale 0 is the no-effect control and ±100 the full control effect; nearly all actives have a fitted effect of over 50% in size
#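 Fission yeast strain RE007, carrying one chromosomally integrated HIV-1 vpr copy, was seeded at OD 0.01 in PMG+AL medium with 23 nL pinned compound. After 24 h at 30 °C and 99% humidity, viability was read by BacTiter-Glo luminescence.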
# Starred values were filed as active, the others as inactive; ? = inconclusive; · = no result given; [ ] = dose if it differs, or a comment. Unless noted, the call rests on the fitted dose curve; in most records, active means well fitted curve in the direction sought with a large enough effect; inconclusive means small, poorly fitted or top-dose-only effect, or another doubt; inactive means no such curve, though single readings can be large; an effect the other way counts as inactive or inconclusive.
SMILES,Giardia FBPA inh,Shiga inhibitor,LmPK inh,Tb PYK inh,CHX counter,RE007 growth inh
CC1CCCCC1NC(=O)/C=C/c1nc2ccccc2s1 (configuration not stated),0.0%,76.0,0.8%,-5.4%,30.3*,-5.5%
CC(=O)/C(C#N)=C1\NC(=O)C(Cc2ccc(C)c(Cl)c2)S1 (configuration not stated),20.4%,24.7,5.4%,2.7%,15.8*,20.3%
COc1ccc(Cc2nc3ccc(C(=O)NCc4cc(C)no4)cc3o2)cc1OC,4.5%,-1.8,2.2%,2.7%,-1.9,1.8%
Clc1cncc(Cl)c1N/N=C/c1ccccc1,3.0%,48.1*,-3.6%,-0.1%,28.8*,?
CS/C(N)=N/N=C/c1cc(C)ccc1O,-0.5%,61.0*,-13.0%,4.3%,38.1*,-10.8%
CCOc1ccc(CNC(=O)c2ccccc2NC(=O)c2nsc3ccccc23)cc1,·,·,·,4.4%,·,·
Cc1ccc(NC(=O)c2sccc2C)cc1S(=O)(=O)N(C)C,-1.0%,45.6,0.8%,-13.5%,28.2*,5.7%
COC(=O)C(O)(NC(=O)OCc1ccccc1)C(F)(F)F (configuration not stated),1.3%,-3.9,2.6%,6.7%,1.2,-0.9%
CN(C(=O)CSc1cn(CC(=O)N2CCCCC2)c2ccccc12)c1ccccc1,·,·,·,-9.6%,·,·
COc1ccc(NC(=O)CC(C)n2nc(C)cc2C)cc1Cl (configuration not stated),·,·,·,2.8%,·,·
CC(=O)CS(=O)(=O)c1ccc(Oc2ccc(S(=O)(=O)CC(C)=O)cc2)cc1,-1.0%,-2.4,2.2%,4.1%,-6.3,-2.0%
CCOc1ccc2cc(C3CC(c4ccco4)=NN3S(C)(=O)=O)c(Cl)nc2c1 (configuration not stated),-4.0%,-3.3,2.1%,0.2%,-1.8,10.0%
Cc1ccc(Nc2n[nH]c(C)c2[N+](=O)[O-])cc1C,-4.5%,54.1,-7.3%,-0.9%,31.8*,-5.0%
COC(=O)Cn1ncc2c3ccccc3n(C)c2c1=O,-4.2%,43.0*,-2.7%,-5.8%,24.5*,7.6%
Cc1ccccc1NC(=O)Cn1c(=O)n(CCCCCC(=O)NCc2ccc3c(c2)OCO3)c(=O)c2sccc21,·,·,·,-6.0%,·,·
CCc1ccccc1NC(=O)Cn1c(=O)n(Cc2ccccc2)c(=O)c2c(C)c(C(=O)N(C)C)sc21,·,·,·,3.0%,·,·
COc1ccc(C(=O)NCc2cccnc2)cc1S(=O)(=O)N1CCCc2ccccc21,3.7%,29.6,-3.6%,-3.5%,19.4*,5.9%
O=C(Nc1cc(F)c(Br)cc1F)c1ccc(Cl)cc1,-9.5%,111.0*,2.9%,-5.5%,33.6*,-20.4%
Cc1cc(C)c2oc(-c3cccc(NC(=O)COc4ccc([N+](=O)[O-])cc4)c3)nc2c1,·,·,·,1.1%,·,·
O=C(/C=C/c1nc2ccccc2s1)N1CCCCCC1,4.7%,52.6*,-1.7%,3.1%,35.4*,-19.3%
COc1cc(/C=N/O)ccc1OCc1ccc(Cl)cc1,?,69.7,-3.1%,·,36.7*,·
COc1ccc(-c2cc(C(=O)NCC(C)C)no2)cc1,6.8%,70.8*,3.1%,2.7%,37.9*,15.9%
Clc1ccc(SCCCCN2CCNCC2)cc1,15.6%,65.0,-1.5%,15.3%,39.4*,-8.5%
Cc1oncc1C(=O)Nc1ccc2ccccc2c1,7.9%,89.0*,-4.0%,-0.4%,34.1*,-20.0%
O=C(c1ccccc1Cl)N1CCC(N2CCC(C(=O)N3CCCC3)CC2)CC1,-17.2%,36.0,2.8%,2.5%,23.7*,11.6%
CC#CC[C@@H](C)[C@@H](O)/C=C/[C@H]1[C@H]2c3cccc(CCCC(=O)O)c3O[C@H]2C[C@@H]1O,·,·,·,-3.2%,·,·
Nc1c(C(=O)NC2CC2)c2nc3ccccc3nc2n1-c1ccc2c(c1)OCO2,-26.3%,23.6,2.2%,1.9%,-2.7,-2.4%
Nc1cc(=O)nc(SCC(=O)Nc2cccc(Cl)c2)n1CCc1ccccc1,·,·,·,3.4%,·,·

# Screening data (PubChem BioAssay)
